This passage reports inhibition results from PubChem BioAssay AID1220 (Sanford-Burnham Center for Chemical Genomics, 2008).

Hit rate of the full screen: of about 190,000 compounds, about 1,300 (0.68%) were called active. Cut-off read from the data, not from the text of the source: active = inhibition above about 50%; inactive = the rest. This excerpt belongs to a sample that is enriched for actives.

By inhibition is commonly meant the drop in the measured response relative to a control, in per cent.

In this assay the target is Mannose-6-phosphate isomerase (Homo sapiens) (UniProt P34949). The assay is described as follows: MPI inhibition at elevated mannose 6-phosphate – biochemical, fluorescence intensity, high mannose 6-phosphate, primary screen (AID 1220). As to conditions: recombinant PMI enzyme, coupled fluorescence intensity; at 20 µM; hits give high values.
Mannose-6-phosphate isomerase (Homo sapiens), sequence (P34949 whole entry, looked up): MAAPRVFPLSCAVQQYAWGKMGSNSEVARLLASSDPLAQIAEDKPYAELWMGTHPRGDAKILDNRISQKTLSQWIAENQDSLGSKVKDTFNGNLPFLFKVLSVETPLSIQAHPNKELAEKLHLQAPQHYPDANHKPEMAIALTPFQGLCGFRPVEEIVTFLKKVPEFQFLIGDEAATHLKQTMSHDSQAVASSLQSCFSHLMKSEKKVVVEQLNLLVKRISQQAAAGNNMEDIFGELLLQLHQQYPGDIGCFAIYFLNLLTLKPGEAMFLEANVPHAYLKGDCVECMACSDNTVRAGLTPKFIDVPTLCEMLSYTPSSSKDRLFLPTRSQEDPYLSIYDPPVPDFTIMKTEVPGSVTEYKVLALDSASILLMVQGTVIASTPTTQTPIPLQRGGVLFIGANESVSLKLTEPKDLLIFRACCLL
As to `O=[N+]([O-])c1ccc2cn(-c3ccccc3)nc2c1`, the inhibition was -4.3% (inactive).

For `CC(=O)c1cc2c(O)c(O)ccc2o1`, the inhibition is 71% (active).

As to `O=C(O)c1ccc(CSCc2ccco2)cc1`, the inhibition is 4.1% (inactive).

With `Cc1nc2ccc(Nc3nc4cc(S(=O)(=O)N5CCOCC5)ccc4o3)cc2s1`, the inhibition is 61.9% (active).

Regarding `Cc1ccc(S(=O)(=O)/N=C2/C=C(Sc3ncn[nH]3)C(=O)c3ccccc32)cc1`, the inhibition was 88.3% (active).

Take `Oc1ccccc1NCC(O)Cn1ccc2ccccc21` (configuration not stated): the inhibition was 55.3% (active).

As for `CCOC(=O)C1CCN(C(=O)c2ccc3c(c2)OCO3)CC1`, the inhibition is 11.2% (inactive).

On to `CC1C(=O)Nc2ccccc2N1C(=O)C1CC1` (configuration not stated), for which the inhibition was -7.6% (inactive).

`CCN(CC)S(=O)(=O)c1cccc(C(=O)Nc2ccc(C#N)cc2)c1`: the inhibition was 16.5% (inactive).

In the case of `COc1ccc(N2CCN(c3nc4ccc(C)cn4c(=O)c3C=O)CC2)cc1`, the inhibition was 56.9% (active).

With `Cc1ccc(O)c(C=Nc2cc(C)ccc2O)c1`, the inhibition was 23.3% (inactive).

For the compound `Cc1[nH]c2ccccc2c1/C=N/NC(=O)Nc1ccccc1`, the inhibition is -7.2% (inactive).

`O=[N+]([O-])c1ccccc1S(=O)(=O)N1CCN(Cc2ccsc2)CC1`: the inhibition was 7.8% (inactive).

On to `O=C(c1ccccc1)N(Cc1cccnc1)C1(C(=O)Nc2ccccc2)CCCCC1`, for which the inhibition is -14% (inactive).

As for `CC(C)C(C)NC(=O)CN1C(=O)NC2(CCCc3ccccc32)C1=O` (configuration not stated), the inhibition was -2.2% (inactive).

On to `COc1cccc(CNC(=S)Nc2cc(C)cc(C)c2)c1`, for which the inhibition was 4.2% (inactive).

In the case of `C/C(CC(=O)N1CCN(C=O)CC1)=N\NC(=O)c1ccc(Cl)cc1`, the inhibition was 3.6% (inactive).

In the case of `COc1ccc(C(=S)Nc2ccc(C)cc2)cc1`, the inhibition was 3.8% (inactive).

For `Cn1cc(S(=O)(=O)CC(=O)Nc2ccc3c(c2)OCCO3)c2ccccc21`, the inhibition is 50.9% (active).

Turning to `Cc1cc(N2CCN(C)CC2)nc2ccc(NC(=S)N3CCCCCC3)cc12`, the inhibition is 24.8% (inactive).

Take `CCC(=O)Nc1ccc(S(=O)(=O)NCc2ccco2)cc1`: the inhibition is -9.3% (inactive).

Take `COc1cccc(CN2CCN(C(=O)Nc3ccc([N+](=O)[O-])cc3)CC2)c1`: the inhibition is 10.7% (inactive).

In the case of `CC(C)(C)c1ccc2c(c1)N(CC(=O)O)C(=O)CO2`, the inhibition is -8.3% (inactive).

As to `CC/C(CC(=O)C(F)(F)F)=N\NC(=O)/C(C#N)=C/N(C)C`, the inhibition was -0.8% (inactive).

For the compound `O=C(c1cc(-c2ccco2)on1)N1CCN(c2ccccc2)CC1`, the inhibition is 53.3% (active).

As for `O=C(CNc1ccccc1)N/N=C/c1ccc([N+](=O)[O-])o1`, the inhibition is 8% (inactive).

On to `Cc1ccc(S(=O)(=O)Oc2ccc(C)cc2/C=N/N=C2\NC(=O)C(C)S2)cc1` (configuration not stated), for which the inhibition was 8.8% (inactive).

For the compound `CN(Cc1ccccc1)C(=O)CC(c1ccccc1)c1cc(Cl)ccc1O` (configuration not stated), the inhibition was 4.5% (inactive).

Consider `COc1ccc(CNC(=O)C(c2ccncc2)N(C(=O)Cc2cccs2)c2ccccc2)cc1` (configuration not stated), for which the inhibition was 1.9% (inactive).

On to `CC1=CC(C)(C)Nc2ccc(OC(=O)c3cccnc3)cc21`, for which the inhibition was 16% (inactive).

Consider `O=[N+]([O-])c1ccc(C2Nc3cccc4cccc(c34)N2)cc1`, for which the inhibition is 14.6% (inactive).

In the case of `COc1ccc(C(=O)Oc2c(CN3CCOCC3)cc(Cl)c3cccnc23)cc1`, the inhibition is 22.5% (inactive).

In the case of `COc1cc(/C=C/C(=O)N2CCCc3ccccc32)cc(OC)c1OC`, the inhibition was -12.4% (inactive).

`S=C(NCCc1ccccc1)Nc1cccc2cnccc12`: the inhibition is 57.3% (active).

With `NC(=O)C1=C[C@H](c2ccc(C(F)(F)F)cc2)C[C@H](OCCCCO)O1`, the inhibition was 53.7% (active).

`O=C1CN(CC(=O)N2CCCCC2)c2ccccc2O1`: the inhibition is 51.6% (active).

For the compound `Cc1nc2ccc(Cl)cc2nc(C)/c1=N\O`, the inhibition was 32.9% (inactive).

In the case of `Cc1ccc2nc(NC(=O)c3ccc(-c4nc5ccccc5s4)s3)sc2c1`, the inhibition was -17.4% (inactive).

Consider `O=C(CN1CCN(Cc2ccccc2)CC1)N1CCCc2c1c(=O)oc1ccc(O)cc21`, for which the inhibition was 3.1% (inactive).

On to `CCOc1ccc(NC(=O)CSc2nc3c(c(=O)n2C)SC(C)C3)cc1` (configuration not stated), for which the inhibition is 4.9% (inactive).

For `COc1cc(NC(=S)N2CCC(C(O)(c3ccccc3)c3ccccc3)CC2)cc(OC)c1`, the inhibition was 52.9% (active).

With `Nc1nc(SCC(=O)NCc2ccccc2)[nH]c(=O)c1NC(=O)c1ccccc1F`, the inhibition is 9.7% (inactive).

With `O=C(CN(C(=O)CNS(=O)(=O)c1ccccc1)c1ccc2c(c1)OCCO2)NCc1ccco1`, the inhibition was -2.1% (inactive).

Turning to `Cc1ccc2nsnc2c1S(=O)(=O)N(Cc1cc2cccc(C)c2[nH]c1=O)CC1CCCO1` (configuration not stated), the inhibition was 10.3% (inactive).

For `O=C(Oc1ccc(NC2=C(Cl)C(=O)c3ccccc3C2=O)cc1)c1ccc([N+](=O)[O-])cc1`, the inhibition was 32.9% (inactive).

`O=C(O)CN(c1ccc2c(c1)OCCO2)S(=O)(=O)c1ccccc1`: the inhibition was -2.6% (inactive).

As to `Cc1ccc(NCc2ccccc2)cc1`, the inhibition was 9.2% (inactive).

Turning to `Cc1[nH][nH]c(=O)c1C(c1ccc(-c2ccc(Cl)c(Cl)c2)o1)c1c(C)[nH][nH]c1=O`, the inhibition is -45.1% (inactive).

`Cc1cc(N2CCOCC2)nc2ccc(NC(=O)C3CCC(C)CC3)cc12` (configuration not stated): the inhibition is 0.8% (inactive).

As to `O=C(NCCc1ccccc1)c1ccccc1F`, the inhibition was 8.3% (inactive).

With `COc1cc(N2CCCC2)c(OC)cc1C=O`, the inhibition is 53.6% (active).

As to `CCOC(=O)N1CCN(c2cccc(C)c2C)CC1`, the inhibition is -11.4% (inactive).

Consider `Nc1c(S(=O)(=O)c2ccccc2)c2nc3ccccc3nc2n1C1CC1`, for which the inhibition is 0.4% (inactive).

Take `CCCC(=O)NCCc1nc2ccccc2n1CC(=O)c1ccccc1`: the inhibition is 4.9% (inactive).

`CC1(C)Oc2cc(N)c([N+](=O)[O-])cc2O1`: the inhibition was 28.1% (inactive).

Take `O=c1[nH]c(Cc2ccccn2)nc2scc(-c3ccccc3Cl)c12`: the inhibition was -108% (inactive).

Turning to `CCCCCN1C=CC(=C2C(=O)c3ccccc3C2=O)C=C1`, the inhibition was -2.8% (inactive).

For the compound `CCC(C)C(=O)Nc1ccc(OC)cc1OC` (configuration not stated), the inhibition is 5.6% (inactive).

On to `CCC(CC)COC(=O)C(C#N)c1nc2ccccc2nc1N1CCN(CC)CC1` (configuration not stated), for which the inhibition was 17.2% (inactive).

Regarding `Cc1ccccc1Nc1ncccc1C(=O)N1CCOCC1`, the inhibition was -9.3% (inactive).

With `O=C(CN1CCN(C(=O)N2CCCCC2)CC1)Nc1ccc(F)cc1`, the inhibition was 6.5% (inactive).

Regarding `CCc1c(C(C)S(=O)(=O)c2ccc(C)cc2)[nH]c(=O)n1-c1ccc(C)cc1` (configuration not stated), the inhibition is -35.3% (inactive).
